# Test results from paper PMC7862700, “An all-to-all approach to the identification of sequence-specific readers for epigenetic DNA modifications on cytosine”.
# Key:
# Experiment in all cases: DAPPL (digital affinity profiling via proximity ligation, sequencing); 10 mM Tris-HCl pH 7.5, 50 mM NaCl, 1 mM DTT, 4% glycerol, room temperature, 30 min; GST-TFs on glutathione beads, 16-mer random dsDNA library, 0.1% formaldehyde crosslink after washing; high values mean tight binding
# [1] = target: T1, FEV (Homo sapiens, UniProt Q99581 1-238); conditions: protein: recombinant; tags: N-terminal GST; dsDNA, one strand shown
# T1 sequence: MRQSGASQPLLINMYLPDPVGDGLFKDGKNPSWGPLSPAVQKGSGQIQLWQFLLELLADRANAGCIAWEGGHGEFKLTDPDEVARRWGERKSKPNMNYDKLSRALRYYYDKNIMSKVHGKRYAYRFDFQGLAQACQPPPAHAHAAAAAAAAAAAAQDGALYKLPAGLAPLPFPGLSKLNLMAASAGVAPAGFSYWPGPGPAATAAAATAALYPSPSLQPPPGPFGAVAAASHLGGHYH
# Procedure, shortened: (§1)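 Binding signal is each hexamer's read frequency for a factor divided by its frequency in the tag-only sample. The factors were GST-fused human transcription factors from yeast, captured on glutathione beads, DNA-barcoded and pooled with that sample. Pools were incubated with 200 nmole of a random double-stranded 16-mer DNA library in Tris/NaCl/DTT/glycerol buffer at room temperature for 30 min, then washed, crosslinked with 0.1% formaldehyde, proximity-ligated with BsaI/T4 ligase (1 h, 37 °C), PCR-amplified and sequenced on an Illumina NextSeq500.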
# [2] = target: ETV5 (Homo sapiens, UniProt P41161 1-510); conditions: protein: recombinant; tags: N-terminal GST; dsDNA, one strand shown
# Procedure, shortened: as §1
# [3] = target: HSF1 (Homo sapiens, UniProt Q00613 1-529); conditions: protein: recombinant; tags: N-terminal GST; chain copies: 3; dsDNA, one strand shown
# Procedure, shortened: as §1
# [4] = target: T2, SPIC (Homo sapiens, UniProt Q8N5J4 1-248); conditions: protein: recombinant; tags: N-terminal GST; dsDNA, one strand shown
# T2 sequence: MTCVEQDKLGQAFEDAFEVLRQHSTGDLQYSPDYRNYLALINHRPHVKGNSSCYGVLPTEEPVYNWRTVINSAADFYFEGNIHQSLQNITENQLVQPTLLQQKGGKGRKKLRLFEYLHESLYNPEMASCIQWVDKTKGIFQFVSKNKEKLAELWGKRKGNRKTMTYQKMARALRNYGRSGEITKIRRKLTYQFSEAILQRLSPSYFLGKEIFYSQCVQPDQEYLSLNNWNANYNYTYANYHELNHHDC
# Procedure, shortened: as §1
# [5] = target: ELF4 (Homo sapiens, UniProt Q99607 1-663); conditions: protein: recombinant; tags: N-terminal GST; dsDNA, one strand shown
# Procedure, shortened: as §1
# [6] = target: T3, ELK4 (Homo sapiens, UniProt P28324-2 1-405); conditions: protein: recombinant; tags: N-terminal GST; dsDNA, one strand shown
# T3 sequence: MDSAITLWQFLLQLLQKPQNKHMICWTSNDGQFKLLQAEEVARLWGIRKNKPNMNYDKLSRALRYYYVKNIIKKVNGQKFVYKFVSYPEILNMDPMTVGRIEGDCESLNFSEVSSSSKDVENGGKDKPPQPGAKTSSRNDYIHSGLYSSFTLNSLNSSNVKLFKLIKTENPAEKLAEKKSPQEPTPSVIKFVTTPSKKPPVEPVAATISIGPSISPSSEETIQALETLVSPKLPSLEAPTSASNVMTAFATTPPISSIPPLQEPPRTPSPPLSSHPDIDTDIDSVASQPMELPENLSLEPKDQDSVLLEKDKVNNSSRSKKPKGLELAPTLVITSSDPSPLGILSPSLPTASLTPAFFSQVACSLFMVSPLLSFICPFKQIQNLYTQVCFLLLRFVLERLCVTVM
# Procedure, shortened: as §1
# [7] = target: T4, ETV2 (Homo sapiens, UniProt O00321 1-342); conditions: protein: recombinant; tags: N-terminal GST; dsDNA, one strand shown
# T4 sequence: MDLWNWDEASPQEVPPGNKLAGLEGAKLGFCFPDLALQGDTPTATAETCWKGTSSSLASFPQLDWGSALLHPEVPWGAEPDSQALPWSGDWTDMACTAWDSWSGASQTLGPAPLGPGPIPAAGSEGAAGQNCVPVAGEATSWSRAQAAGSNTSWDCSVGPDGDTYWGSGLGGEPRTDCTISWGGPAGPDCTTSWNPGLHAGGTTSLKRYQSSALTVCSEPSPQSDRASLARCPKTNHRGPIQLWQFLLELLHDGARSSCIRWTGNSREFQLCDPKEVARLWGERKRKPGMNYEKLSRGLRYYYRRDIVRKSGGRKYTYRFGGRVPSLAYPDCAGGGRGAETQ
# Procedure, shortened: as §1
# [8] = target: T5, ELF3 (Homo sapiens, UniProt P78545 1-371); conditions: protein: recombinant; tags: N-terminal GST; dsDNA, one strand shown
# T5 sequence: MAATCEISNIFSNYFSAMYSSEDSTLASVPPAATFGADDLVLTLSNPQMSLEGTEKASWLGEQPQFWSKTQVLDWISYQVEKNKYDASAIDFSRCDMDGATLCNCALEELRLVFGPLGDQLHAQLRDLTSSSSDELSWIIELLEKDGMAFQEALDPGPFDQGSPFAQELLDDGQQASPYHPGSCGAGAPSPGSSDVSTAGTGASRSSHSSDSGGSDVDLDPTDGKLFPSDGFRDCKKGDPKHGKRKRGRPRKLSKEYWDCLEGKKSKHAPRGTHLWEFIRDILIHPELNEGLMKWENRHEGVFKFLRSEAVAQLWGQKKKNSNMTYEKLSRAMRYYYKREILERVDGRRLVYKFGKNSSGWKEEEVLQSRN
# Procedure, shortened: as §1
# [9] = target: CRX (Homo sapiens, UniProt O43186 1-299); conditions: protein: recombinant; tags: N-terminal GST; dsDNA, one strand shown
# Procedure, shortened: as §1
# [10] = target: ETV1 (Homo sapiens, UniProt P50549 1-477); conditions: protein: recombinant; tags: N-terminal GST; dsDNA, one strand shown
# Procedure, shortened: as §1
# [11] = target: T6, ERF (Homo sapiens, UniProt P50548 1-548); conditions: protein: recombinant; tags: N-terminal GST; dsDNA, one strand shown
# T6 sequence: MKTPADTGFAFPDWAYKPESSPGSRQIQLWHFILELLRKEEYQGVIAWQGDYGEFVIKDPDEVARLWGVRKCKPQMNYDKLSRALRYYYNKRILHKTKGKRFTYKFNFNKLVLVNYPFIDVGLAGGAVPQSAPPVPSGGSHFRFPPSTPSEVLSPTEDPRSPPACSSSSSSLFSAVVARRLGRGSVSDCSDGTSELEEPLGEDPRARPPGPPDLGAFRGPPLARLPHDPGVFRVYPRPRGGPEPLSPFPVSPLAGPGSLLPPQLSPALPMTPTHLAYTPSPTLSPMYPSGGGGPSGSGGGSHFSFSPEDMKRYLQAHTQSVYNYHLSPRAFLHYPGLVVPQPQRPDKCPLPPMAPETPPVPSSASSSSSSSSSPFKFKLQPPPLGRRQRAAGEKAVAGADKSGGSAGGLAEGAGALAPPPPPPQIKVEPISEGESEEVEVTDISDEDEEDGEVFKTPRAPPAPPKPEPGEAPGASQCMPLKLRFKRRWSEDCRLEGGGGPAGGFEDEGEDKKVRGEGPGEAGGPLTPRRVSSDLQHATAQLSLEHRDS
# Procedure, shortened: as §1
# [12] = target: T7, ETV3L (Homo sapiens, UniProt Q6ZN32 1-361); conditions: protein: recombinant; tags: N-terminal GST; dsDNA, one strand shown
# T7 sequence: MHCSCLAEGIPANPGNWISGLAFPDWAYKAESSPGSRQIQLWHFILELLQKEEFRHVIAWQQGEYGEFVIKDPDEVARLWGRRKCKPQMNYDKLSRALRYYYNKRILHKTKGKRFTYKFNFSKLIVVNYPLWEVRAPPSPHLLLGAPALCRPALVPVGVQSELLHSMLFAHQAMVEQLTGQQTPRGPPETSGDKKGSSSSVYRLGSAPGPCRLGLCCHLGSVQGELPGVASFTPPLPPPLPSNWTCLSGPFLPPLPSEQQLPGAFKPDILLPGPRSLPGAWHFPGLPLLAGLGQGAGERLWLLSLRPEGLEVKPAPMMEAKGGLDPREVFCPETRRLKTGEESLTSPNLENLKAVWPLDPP
# Procedure, shortened: as §1
# [13] = target: T8, ETS2 (Homo sapiens, UniProt P15036 1-469); conditions: protein: recombinant; tags: N-terminal GST; dsDNA, one strand shown
# T8 sequence: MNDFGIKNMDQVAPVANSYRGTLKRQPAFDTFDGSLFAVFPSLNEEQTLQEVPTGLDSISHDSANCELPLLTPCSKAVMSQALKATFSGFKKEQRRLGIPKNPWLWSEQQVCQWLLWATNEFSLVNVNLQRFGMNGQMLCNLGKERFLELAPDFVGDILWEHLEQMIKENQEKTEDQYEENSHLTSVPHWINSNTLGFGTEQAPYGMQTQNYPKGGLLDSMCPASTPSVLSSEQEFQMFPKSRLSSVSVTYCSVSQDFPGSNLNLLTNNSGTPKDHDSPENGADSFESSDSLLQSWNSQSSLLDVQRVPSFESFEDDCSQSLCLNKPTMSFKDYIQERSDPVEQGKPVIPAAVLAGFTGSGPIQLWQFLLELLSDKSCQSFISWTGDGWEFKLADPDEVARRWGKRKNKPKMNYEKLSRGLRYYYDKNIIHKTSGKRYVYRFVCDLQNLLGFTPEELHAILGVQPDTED
# Procedure, shortened: as §1
# [14] = target: T9, SPDEF (Homo sapiens, UniProt O95238 1-335); conditions: protein: recombinant; tags: N-terminal GST; dsDNA, one strand shown
# T9 sequence: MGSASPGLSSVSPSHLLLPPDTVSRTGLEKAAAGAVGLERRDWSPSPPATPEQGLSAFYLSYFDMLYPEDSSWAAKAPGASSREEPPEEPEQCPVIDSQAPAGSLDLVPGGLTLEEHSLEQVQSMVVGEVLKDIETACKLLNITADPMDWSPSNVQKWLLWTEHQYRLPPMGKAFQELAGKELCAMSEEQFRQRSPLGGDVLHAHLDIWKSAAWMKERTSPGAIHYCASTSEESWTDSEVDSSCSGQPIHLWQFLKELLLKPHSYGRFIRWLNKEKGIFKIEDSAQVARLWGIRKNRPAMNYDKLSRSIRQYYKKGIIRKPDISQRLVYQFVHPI
# Procedure, shortened: as §1
# [15] = target: T10, ETV7 (Homo sapiens, UniProt Q9Y603 1-341); conditions: protein: recombinant; tags: N-terminal GST; dsDNA, one strand shown
# T10 sequence: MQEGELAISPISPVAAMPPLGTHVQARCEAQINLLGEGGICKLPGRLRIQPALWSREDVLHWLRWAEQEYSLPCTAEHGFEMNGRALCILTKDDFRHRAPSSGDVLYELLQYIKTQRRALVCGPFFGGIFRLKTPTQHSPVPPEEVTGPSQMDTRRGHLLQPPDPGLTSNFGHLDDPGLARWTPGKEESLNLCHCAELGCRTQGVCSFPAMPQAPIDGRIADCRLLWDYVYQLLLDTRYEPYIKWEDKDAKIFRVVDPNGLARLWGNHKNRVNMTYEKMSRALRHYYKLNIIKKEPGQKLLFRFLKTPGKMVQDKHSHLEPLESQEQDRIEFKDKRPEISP
# Procedure, shortened: as §1
# [16] = target: T11, ELF5 (Homo sapiens, UniProt Q9UKW6-2 1-255); conditions: protein: recombinant; tags: N-terminal GST; dsDNA, one strand shown
# T11 sequence: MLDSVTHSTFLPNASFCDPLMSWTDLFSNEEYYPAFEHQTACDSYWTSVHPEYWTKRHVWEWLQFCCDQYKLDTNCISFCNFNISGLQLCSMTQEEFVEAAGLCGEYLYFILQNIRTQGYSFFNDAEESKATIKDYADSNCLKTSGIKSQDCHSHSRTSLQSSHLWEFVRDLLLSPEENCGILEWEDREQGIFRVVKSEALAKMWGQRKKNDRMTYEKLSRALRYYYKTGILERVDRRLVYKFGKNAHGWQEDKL
# Procedure, shortened: as §1
# [17] = target: T12, ETV3 (Homo sapiens, UniProt P41162-2 1-143); conditions: protein: recombinant; tags: N-terminal GST; dsDNA, one strand shown
# T12 sequence: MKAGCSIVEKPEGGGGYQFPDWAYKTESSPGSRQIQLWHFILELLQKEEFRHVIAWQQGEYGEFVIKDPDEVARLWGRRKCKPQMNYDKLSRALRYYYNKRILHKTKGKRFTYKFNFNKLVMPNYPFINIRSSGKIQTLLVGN
# Procedure, shortened: as §1
# [18] = target: ETV6 (Homo sapiens, UniProt P41212 1-452); conditions: protein: recombinant; tags: N-terminal GST; dsDNA, one strand shown
# Procedure, shortened: as §1
# Sequence of HSF1 (Q00613 whole entry): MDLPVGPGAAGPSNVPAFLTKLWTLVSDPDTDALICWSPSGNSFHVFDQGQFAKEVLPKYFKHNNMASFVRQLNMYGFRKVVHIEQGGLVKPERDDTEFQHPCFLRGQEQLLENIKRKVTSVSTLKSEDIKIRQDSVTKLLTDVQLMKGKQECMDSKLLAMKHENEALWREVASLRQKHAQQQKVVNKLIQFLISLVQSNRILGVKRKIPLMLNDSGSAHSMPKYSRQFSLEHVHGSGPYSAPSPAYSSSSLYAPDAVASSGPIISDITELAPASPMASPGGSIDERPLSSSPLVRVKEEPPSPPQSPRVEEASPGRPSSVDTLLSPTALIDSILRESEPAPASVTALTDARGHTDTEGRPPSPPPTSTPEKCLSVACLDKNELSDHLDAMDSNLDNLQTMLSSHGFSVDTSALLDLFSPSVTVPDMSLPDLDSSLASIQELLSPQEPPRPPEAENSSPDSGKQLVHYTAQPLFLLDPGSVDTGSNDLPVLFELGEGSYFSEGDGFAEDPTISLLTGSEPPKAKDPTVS
# Sequence of ETV1 (P50549 whole entry): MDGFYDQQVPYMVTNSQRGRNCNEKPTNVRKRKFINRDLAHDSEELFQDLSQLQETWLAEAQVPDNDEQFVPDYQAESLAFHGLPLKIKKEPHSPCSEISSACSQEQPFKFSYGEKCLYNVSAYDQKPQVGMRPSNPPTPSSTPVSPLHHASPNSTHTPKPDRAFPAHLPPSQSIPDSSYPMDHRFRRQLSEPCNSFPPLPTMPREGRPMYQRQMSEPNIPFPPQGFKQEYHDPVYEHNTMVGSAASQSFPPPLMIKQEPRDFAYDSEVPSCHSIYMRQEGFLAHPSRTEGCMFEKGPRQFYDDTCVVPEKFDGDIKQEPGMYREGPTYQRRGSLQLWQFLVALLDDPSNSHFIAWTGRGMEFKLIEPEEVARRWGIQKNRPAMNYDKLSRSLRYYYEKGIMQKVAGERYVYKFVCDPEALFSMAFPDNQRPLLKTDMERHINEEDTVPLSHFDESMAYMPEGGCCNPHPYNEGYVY
# Sequence of CRX (O43186 whole entry): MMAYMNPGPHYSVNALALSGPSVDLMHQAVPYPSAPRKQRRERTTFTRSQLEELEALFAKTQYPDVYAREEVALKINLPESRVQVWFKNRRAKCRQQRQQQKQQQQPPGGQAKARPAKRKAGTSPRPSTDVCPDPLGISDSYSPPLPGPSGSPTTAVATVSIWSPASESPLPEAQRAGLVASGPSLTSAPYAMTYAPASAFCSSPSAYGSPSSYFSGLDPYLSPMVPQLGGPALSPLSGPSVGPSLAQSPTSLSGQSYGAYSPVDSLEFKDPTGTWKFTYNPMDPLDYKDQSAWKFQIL
# Sequence of ETV6 (P41212 whole entry): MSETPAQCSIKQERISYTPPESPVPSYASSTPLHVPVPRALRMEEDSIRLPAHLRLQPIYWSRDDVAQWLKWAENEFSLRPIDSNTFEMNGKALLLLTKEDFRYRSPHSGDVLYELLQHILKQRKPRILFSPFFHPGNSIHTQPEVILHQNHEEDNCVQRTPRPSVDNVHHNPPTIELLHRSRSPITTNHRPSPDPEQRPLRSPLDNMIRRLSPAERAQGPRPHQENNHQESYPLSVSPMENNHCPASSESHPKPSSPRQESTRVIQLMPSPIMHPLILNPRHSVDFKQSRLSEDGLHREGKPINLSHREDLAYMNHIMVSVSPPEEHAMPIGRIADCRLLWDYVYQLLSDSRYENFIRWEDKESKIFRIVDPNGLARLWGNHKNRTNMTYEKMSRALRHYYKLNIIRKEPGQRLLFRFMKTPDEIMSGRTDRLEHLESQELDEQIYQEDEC
# Sequence of ETV5 (P41161 whole entry): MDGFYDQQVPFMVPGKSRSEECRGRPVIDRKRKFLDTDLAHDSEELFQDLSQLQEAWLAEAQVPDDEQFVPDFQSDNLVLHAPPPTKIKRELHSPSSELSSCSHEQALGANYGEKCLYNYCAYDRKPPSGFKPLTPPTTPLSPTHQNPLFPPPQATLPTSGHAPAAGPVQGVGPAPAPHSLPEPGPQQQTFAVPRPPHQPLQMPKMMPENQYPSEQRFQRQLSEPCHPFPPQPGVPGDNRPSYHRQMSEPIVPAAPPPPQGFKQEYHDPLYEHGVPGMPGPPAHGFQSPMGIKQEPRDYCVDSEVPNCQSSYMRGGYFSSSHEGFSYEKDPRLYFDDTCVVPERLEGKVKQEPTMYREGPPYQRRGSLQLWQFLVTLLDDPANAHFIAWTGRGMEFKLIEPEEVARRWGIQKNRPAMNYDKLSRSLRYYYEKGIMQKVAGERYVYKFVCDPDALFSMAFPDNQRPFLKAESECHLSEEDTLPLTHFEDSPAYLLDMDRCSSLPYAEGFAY
# Sequence of ELF4 (Q99607 whole entry): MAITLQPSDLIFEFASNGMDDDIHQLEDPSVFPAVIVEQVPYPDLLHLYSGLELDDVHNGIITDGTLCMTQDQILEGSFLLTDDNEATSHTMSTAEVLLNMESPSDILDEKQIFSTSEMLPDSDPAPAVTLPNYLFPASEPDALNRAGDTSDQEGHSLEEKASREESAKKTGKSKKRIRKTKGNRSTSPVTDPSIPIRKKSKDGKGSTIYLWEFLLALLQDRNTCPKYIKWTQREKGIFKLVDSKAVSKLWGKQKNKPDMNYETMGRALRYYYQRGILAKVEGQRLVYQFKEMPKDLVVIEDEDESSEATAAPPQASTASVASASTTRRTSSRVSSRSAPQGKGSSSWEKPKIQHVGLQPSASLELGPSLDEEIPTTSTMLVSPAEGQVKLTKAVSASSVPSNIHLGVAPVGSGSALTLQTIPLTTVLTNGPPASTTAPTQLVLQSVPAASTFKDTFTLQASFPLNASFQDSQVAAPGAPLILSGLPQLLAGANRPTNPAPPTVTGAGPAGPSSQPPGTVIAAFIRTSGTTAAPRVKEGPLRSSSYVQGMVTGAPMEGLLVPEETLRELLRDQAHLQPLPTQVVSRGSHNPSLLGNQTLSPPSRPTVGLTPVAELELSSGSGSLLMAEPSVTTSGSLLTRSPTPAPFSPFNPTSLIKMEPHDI
sequence,measurement,setting,value
TCATAT,binding signal,[1],"1.24 fold enrichment (6-mer frequency, TF over GST control)"
same,binding signal,[2],"1.23 fold enrichment (6-mer frequency, TF over GST control)"
same,binding signal,[3],"1.15 fold enrichment (6-mer frequency, TF over GST control)"
same,binding signal,[4],"1.13 fold enrichment (6-mer frequency, TF over GST control)"
same,binding signal,[5],"1.28 fold enrichment (6-mer frequency, TF over GST control)"
same,binding signal,[6],"1.23 fold enrichment (6-mer frequency, TF over GST control)"
same,binding signal,[7],"1.29 fold enrichment (6-mer frequency, TF over GST control)"
same,binding signal,[8],"1.23 fold enrichment (6-mer frequency, TF over GST control)"
same,binding signal,[9],"1.22 fold enrichment (6-mer frequency, TF over GST control)"
same,binding signal,[10],"1.35 fold enrichment (6-mer frequency, TF over GST control)"
same,binding signal,[11],"1.22 fold enrichment (6-mer frequency, TF over GST control)"
same,binding signal,[12],"1.3 fold enrichment (6-mer frequency, TF over GST control)"
same,binding signal,[13],"1.27 fold enrichment (6-mer frequency, TF over GST control)"
same,binding signal,[14],"1.23 fold enrichment (6-mer frequency, TF over GST control)"
same,binding signal,[15],"1.05 fold enrichment (6-mer frequency, TF over GST control)"
same,binding signal,[16],"1.19 fold enrichment (6-mer frequency, TF over GST control)"
same,binding signal,[17],"1.26 fold enrichment (6-mer frequency, TF over GST control)"
same,binding signal,[18],"1.24 fold enrichment (6-mer frequency, TF over GST control)"
